Laboratory results from PubChem BioAssay (EPA / NIEHS).
The source made the active and inactive calls. How the source made its calls: active means hit-call score of the fitted dose curve at least 0.9, where 1 is the maximum; inactive means score below 0.9.

What follows are compounds tested on Human Leukocyte Antigen - DR isotype (HLADR), HLA-DRA (gene 3122) (assay: BSK_CASM3C_HLADR: BioMAP Diversity Plus: CASM3C Assay for Human Leukocyte Antigen - DR isotype (HLADR) Biomarker Activity (AID 2283043;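 further: cell-surface HLA-DR protein level quantified by ELISA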)). Settings: primary human coronary artery smooth muscle cells; actives raise or lower the signal.

Structure (SMILES)	outcome	AC50
Cc1c(COC(=O)[C@@H]2[C@H](/C=C(\Cl)C(F)(F)F)C2(C)C)cccc1-c1ccccc1	inactive	–
O=c1n(Cl)c(=O)n(Cl)c(=O)n1Cl	inactive	–
CC1(C)CCC(=Cc2ccc(Cl)cc2)C1(O)Cn1cncn1 (configuration not stated)	inactive	–
COC(=O)N(C(=O)N1CO[C@@]2(C(=O)OC)Cc3cc(Cl)ccc3C2=N1)c1ccc(OC(F)(F)F)cc1	inactive	–
CC1(C)CON(Cc2ccccc2Cl)C1=O	inactive	–
Cn1c(-c2ccccc2)cc(-c2ccccc2)[n+]1C	inactive	–
COC(=O)NC(=S)Nc1ccccc1NC(=S)NC(=O)OC	inactive	–
N#CN=C1SCCN1Cc1ccc(Cl)nc1	inactive	–
CS(=O)(=O)c1cc(C(F)(F)F)ccc1C(=O)c1cnoc1C1CC1	inactive	–
COP(=S)(OC)SCn1nnc2ccccc2c1=O	inactive	–
CCSC(=O)N1CCCCCC1	inactive	–
O=C(O)c1c(Cl)ccc2cc(Cl)cnc12	inactive	–
CCCCOCN(C(=O)CCl)c1c(CC)cccc1CC	–	26.1 µM (active)
CC(C)N1C(=O)c2ccccc2NS1(=O)=O	inactive	–
CCCCC(O)(Cn1cncn1)c1ccc(Cl)cc1Cl (configuration not stated)	inactive	–
COCC(C)N(C(=O)CCl)c1c(C)csc1C (configuration not stated)	inactive	–
CC1(C)C(C=C(Cl)Cl)C1C(=O)OC(C#N)c1cccc(Oc2ccccc2)c1 (configuration not stated)	inactive	–
CCOP(=S)(OCC)Oc1nc(Cl)n(C(C)C)n1	inactive	–

Structure (SMILES)	outcome	AC50
COP(=O)(OC)O/C(C)=C/C(=O)N(C)C	inactive	–
CCN(CC)c1nc(C)cc(OP(=S)(OC)OC)n1	–	11.8 µM (active)
Cc1cc(C)nc(Nc2ccccc2)n1	inactive	–
O=P(O)(O)CCCl	inactive	–
CC(C)(C)C(=O)C(Oc1ccc(Cl)cc1)n1cncn1 (configuration not stated)	inactive	–
C=C(C)CN(CC)c1c([N+](=O)[O-])cc(C(F)(F)F)cc1[N+](=O)[O-]	inactive	–
C=CCOC(=O)C(C)(C)OC(=O)c1cc(-n2c(=O)cc(C(F)(F)F)n(C)c2=O)ccc1Cl	inactive	–
CCN(CC)C(=O)C(C)Oc1cccc2ccccc12 (configuration not stated)	inactive	–
COCc1cnc(C2=NC(C)(C(C)C)C(=O)N2)c(C(=O)O)c1 (configuration not stated)	inactive	–
O=C1C2CC=CCC2C(=O)N1SC(Cl)(Cl)Cl (configuration not stated)	–	13.4 µM (active)
CCCC(=NOCC)C1=C(O)CC(CC(C)SCC)CC1=O (configuration not stated)	inactive	–
CO/N=C(/C1=NOCCO1)c1ccccc1Oc1ncnc(Oc2ccccc2Cl)c1F	inactive	–
CC(C)Oc1cccc(NC(=O)c2ccccc2C(F)(F)F)c1	inactive	–
CC(C)C1(C)N=C(c2ncccc2C(=O)O)NC1=O (configuration not stated)	inactive	–
COCC(=O)N(c1c(C)cccc1C)C(C)C(=O)OC (configuration not stated)	inactive	–
CC(C)N1C(=O)N(c2ccccc2)CSC1=NC(C)(C)C	inactive	–
CCNP(=S)(OC)O/C(C)=C/C(=O)OC(C)C (configuration not stated)	inactive	–
CNC(=O)Oc1cccc2ccccc12	inactive	–

These compounds were tested on Macrophage colony-stimulating factor (MCSF), CSF1 (gene 1435) (assay: BSK_CASM3C_MCSF: BioMAP Diversity Plus: CASM3C Assay for Macrophage colony-stimulating factor (MCSF) Biomarker Activity (AID 2283044;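 further: M-CSF protein amount quantified by ELISA after 24 h exposure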)). Settings: primary human coronary artery smooth muscle cells; actives raise or lower the signal.

Structure (SMILES)	outcome	AC50
Cc1c(COC(=O)[C@@H]2[C@H](/C=C(\Cl)C(F)(F)F)C2(C)C)cccc1-c1ccccc1	inactive	–
O=c1n(Cl)c(=O)n(Cl)c(=O)n1Cl	inactive	–
CC1(C)CCC(=Cc2ccc(Cl)cc2)C1(O)Cn1cncn1 (configuration not stated)	inactive	–
COC(=O)N(C(=O)N1CO[C@@]2(C(=O)OC)Cc3cc(Cl)ccc3C2=N1)c1ccc(OC(F)(F)F)cc1	inactive	–
CC1(C)CON(Cc2ccccc2Cl)C1=O	inactive	–
Cn1c(-c2ccccc2)cc(-c2ccccc2)[n+]1C	inactive	–
COC(=O)NC(=S)Nc1ccccc1NC(=S)NC(=O)OC	inactive	–
N#CN=C1SCCN1Cc1ccc(Cl)nc1	inactive	–
CS(=O)(=O)c1cc(C(F)(F)F)ccc1C(=O)c1cnoc1C1CC1	inactive	–
COP(=S)(OC)SCn1nnc2ccccc2c1=O	inactive	–
CCSC(=O)N1CCCCCC1	inactive	–
O=C(O)c1c(Cl)ccc2cc(Cl)cnc12	inactive	–
CCCCOCN(C(=O)CCl)c1c(CC)cccc1CC	–	28.8 µM (active)
CC(C)N1C(=O)c2ccccc2NS1(=O)=O	inactive	–
CCCCC(O)(Cn1cncn1)c1ccc(Cl)cc1Cl (configuration not stated)	inactive	–
COCC(C)N(C(=O)CCl)c1c(C)csc1C (configuration not stated)	inactive	–
CC1(C)C(C=C(Cl)Cl)C1C(=O)OC(C#N)c1cccc(Oc2ccccc2)c1 (configuration not stated)	inactive	–
CCOP(=S)(OCC)Oc1nc(Cl)n(C(C)C)n1	inactive	–

Structure (SMILES)	outcome	AC50
COP(=O)(OC)O/C(C)=C/C(=O)N(C)C	inactive	–
CCN(CC)c1nc(C)cc(OP(=S)(OC)OC)n1	inactive	–
Cc1cc(C)nc(Nc2ccccc2)n1	inactive	–
O=P(O)(O)CCCl	inactive	–
CC(C)(C)C(=O)C(Oc1ccc(Cl)cc1)n1cncn1 (configuration not stated)	inactive	–
C=C(C)CN(CC)c1c([N+](=O)[O-])cc(C(F)(F)F)cc1[N+](=O)[O-]	inactive	–
C=CCOC(=O)C(C)(C)OC(=O)c1cc(-n2c(=O)cc(C(F)(F)F)n(C)c2=O)ccc1Cl	inactive	–
CCN(CC)C(=O)C(C)Oc1cccc2ccccc12 (configuration not stated)	inactive	–
COCc1cnc(C2=NC(C)(C(C)C)C(=O)N2)c(C(=O)O)c1 (configuration not stated)	inactive	–
O=C1C2CC=CCC2C(=O)N1SC(Cl)(Cl)Cl (configuration not stated)	–	28.9 µM (active)
CCCC(=NOCC)C1=C(O)CC(CC(C)SCC)CC1=O (configuration not stated)	inactive	–
CO/N=C(/C1=NOCCO1)c1ccccc1Oc1ncnc(Oc2ccccc2Cl)c1F	inactive	–
CC(C)Oc1cccc(NC(=O)c2ccccc2C(F)(F)F)c1	inactive	–
CC(C)C1(C)N=C(c2ncccc2C(=O)O)NC1=O (configuration not stated)	inactive	–
COCC(=O)N(c1c(C)cccc1C)C(C)C(=O)OC (configuration not stated)	inactive	–
CC(C)N1C(=O)N(c2ccccc2)CSC1=NC(C)(C)C	inactive	–
CCNP(=S)(OC)O/C(C)=C/C(=O)OC(C)C (configuration not stated)	inactive	–
CNC(=O)Oc1cccc2ccccc12	inactive	–
